According to the supplement of paper PMC3545927:
The list shows a part of the results. No count for the full screen is at hand.

B1: HC2146 (peptide)
chain: CAMVVTSTWVAGNASASA
B2: HC825 (peptide)
chain: CAIGTVLDQAAGNASASA
B3: HC1509 (peptide)
chain: CARRCRASGVAGNASASA
B4: FS-2812 (peptide)
chain: CARSKRRWVIAGNASASA
B5: FS-2169 (peptide)
chain: CARQKRGWMWAGNASASA
B6: FS-3255 (peptide)
chain: CARHKRLSYQAGNASASA
B7: FS-2211 (peptide)
chain: CARHKRQSGVAGNASASA
B8: FS-2749 (peptide)
chain: CARQKKGVVPAGNASASA
B9: FS-2778 (peptide)
chain: CARRKRDWVIAGNASASA
B10: FS-2751 (peptide)
chain: CARQKRDWIWAGNASASA
B11: FS-2289 (peptide)
chain: CARQKRDPAFAGNASASA
B12: HC2280 (peptide)
chain: CACLEVVTSTAGNASASA

Biological target: furin, P09958
Assay: furin cleavage Z-score vs untreated control; higher = more cleavage, active = 3.5 or more, inactive = 1 or less, 8 variable residues between constant flanks
Experimental: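 Multiplexed peptide-cDNA fusion cleavage assay. 8-mer variable peptides flanked by constant Cys-Ala (N-term) and Ala-Gly-Asn-Ala-Ser-Ala-Ser-Ala (C-term) and conjugated to a cDNA oligonucleotide were bead-immobilised via the N-terminus. They were treated with purified furin at a 1:10 enzyme:substrate ratio in 50 mM HEPES pH 7.5, 1 mM CaCl2, 100 mM NaCl for 7.5, 15 or 30 min. Released cDNA was counted by next-generation sequencing, and log counts versus no-furin controls were lowess-adjusted and converted to robust Z-scores.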

furin, P09958, sequence (P09958 whole entry): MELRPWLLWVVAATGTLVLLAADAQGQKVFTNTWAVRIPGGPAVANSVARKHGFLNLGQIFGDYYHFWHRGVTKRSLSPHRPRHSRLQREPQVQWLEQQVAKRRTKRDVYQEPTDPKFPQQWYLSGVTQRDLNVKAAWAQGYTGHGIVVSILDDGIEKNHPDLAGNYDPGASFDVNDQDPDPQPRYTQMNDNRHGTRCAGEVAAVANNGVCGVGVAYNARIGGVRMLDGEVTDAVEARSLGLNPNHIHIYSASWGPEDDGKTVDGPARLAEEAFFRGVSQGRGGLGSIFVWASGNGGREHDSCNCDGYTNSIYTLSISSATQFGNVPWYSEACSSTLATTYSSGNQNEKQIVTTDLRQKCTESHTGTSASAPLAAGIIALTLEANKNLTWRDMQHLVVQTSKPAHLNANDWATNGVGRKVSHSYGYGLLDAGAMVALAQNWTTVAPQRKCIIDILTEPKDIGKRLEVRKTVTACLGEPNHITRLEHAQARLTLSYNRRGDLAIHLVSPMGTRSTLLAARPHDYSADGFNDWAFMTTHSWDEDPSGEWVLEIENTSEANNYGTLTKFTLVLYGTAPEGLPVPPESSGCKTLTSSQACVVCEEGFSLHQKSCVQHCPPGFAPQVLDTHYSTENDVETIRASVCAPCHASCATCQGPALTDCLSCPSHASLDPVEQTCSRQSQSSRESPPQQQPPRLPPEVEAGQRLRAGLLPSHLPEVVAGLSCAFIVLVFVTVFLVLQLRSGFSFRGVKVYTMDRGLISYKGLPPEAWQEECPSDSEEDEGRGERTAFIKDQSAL

Sequence	furin cleavage Z-score (7.5 min)	furin cleavage Z-score (15 min)	furin cleavage Z-score (30 min)
B1	-1.12 (inactive)	-1.84 (inactive)	-2.22 (inactive)
B2	-1.51 (inactive)	-1.57 (inactive)	-0.129 (inactive)
B3	-1.17 (inactive)	-0.493 (inactive)	-0.69 (inactive)
B4	-0.553 (inactive)	-0.688 (inactive)	0.146 (inactive)
B5	-0.547 (inactive)	2.65	3
B6	-1.36 (inactive)	-0.609 (inactive)	1.23
B7	5.97 (active)	7.29 (active)	6.66 (active)
B8	0.952 (inactive)	-0.837 (inactive)	-1.72 (inactive)
B9	3.18	5.46 (active)	8.57 (active)
B10	3.51 (active)	5.26 (active)	8.38 (active)
B11	2.9	3.65 (active)	5.36 (active)
B12	-1.07 (inactive)	-0.98 (inactive)	0.458 (inactive)
